TDP1 cell CPT: qHTS for Inhibitors of human tyrosyl-DNA phosphodiesterase 1 (TDP1): qHTS in cells in presence of CPT; chicken DT40 Tdp1-/-;hTDP1 cells + 20 nM CPT, ATP luminescence, 48 h; AID 686979, 2013; 420,000 tested, 12% active; Potency, µM (doses to about 46.2 µM), inactives show top-dose activity change, negative = growth inhibition, actives largely listed as inhibitors; also: potency is read from the fitted curve at half-maximal effect; % is scaled to controls: 0 for no effect and ±100 for the full control effect; nearly all actives have a fitted effect of over 55% in size
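Cell growth measured by CellTiter-Glo luminescence after a minimum 48 h, 37 C compound exposure with 20 nM CPT in Tdp1-knockout DT40 cells stably expressing hTDP1, seeded 400/well; qHTS titration format.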
TDP1 cell noCPT: qHTS for Inhibitors of human tyrosyl-DNA phosphodiesterase 1 (TDP1): qHTS in cells in absence of CPT; Potency, µM (titrated, usually from 46.2 µM), without a hit: at the highest dose activity change, negative = growth inhibition, actives largely listed as inhibitors; 420,000 tested, 15% active; DT40 Tdp1-/- hTDP1 cells, no CPT, ATP luminescence, 48 h; also: potency is read from the fitted curve at half-maximal effect; % is scaled to controls: 0 for no effect and ±100 for the full control effect; nearly all actives have a fitted effect of over 55% in size
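Cells were dispensed at 400 per well, compounds added by pin tool, plates incubated ≥48 hr at 37 °C, then CellTiter-Glo added for 30 min at room temperature before luminescence reading. Line: DT40 Tdp1-/- complemented with hTDP1; camptothecin omitted.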
TDP1 inh: qHTS Assay for Inhibitors of Tyrosyl-DNA Phosphodiesterase (TDP1) | AID 485290, 2010 | 350,000 tested, 0.28% active | Potency, µM (series often up to 130 µM), for the others: at the top dose activity change, negative = inhibition, most hits filed as inhibitors | recombinant TDP1, AlphaScreen DNA substrate cleavage | Tyrosyl-DNA phosphodiesterase 1 (Homo sapiens), Q9NUW8; also: potency is read from the fitted curve at half-maximal effect; % is scaled to controls: 0 for no effect and ±100 for the full control effect; nearly all actives have a fitted effect of over 40% in size
Target sequence (Q9NUW8 whole entry, looked up): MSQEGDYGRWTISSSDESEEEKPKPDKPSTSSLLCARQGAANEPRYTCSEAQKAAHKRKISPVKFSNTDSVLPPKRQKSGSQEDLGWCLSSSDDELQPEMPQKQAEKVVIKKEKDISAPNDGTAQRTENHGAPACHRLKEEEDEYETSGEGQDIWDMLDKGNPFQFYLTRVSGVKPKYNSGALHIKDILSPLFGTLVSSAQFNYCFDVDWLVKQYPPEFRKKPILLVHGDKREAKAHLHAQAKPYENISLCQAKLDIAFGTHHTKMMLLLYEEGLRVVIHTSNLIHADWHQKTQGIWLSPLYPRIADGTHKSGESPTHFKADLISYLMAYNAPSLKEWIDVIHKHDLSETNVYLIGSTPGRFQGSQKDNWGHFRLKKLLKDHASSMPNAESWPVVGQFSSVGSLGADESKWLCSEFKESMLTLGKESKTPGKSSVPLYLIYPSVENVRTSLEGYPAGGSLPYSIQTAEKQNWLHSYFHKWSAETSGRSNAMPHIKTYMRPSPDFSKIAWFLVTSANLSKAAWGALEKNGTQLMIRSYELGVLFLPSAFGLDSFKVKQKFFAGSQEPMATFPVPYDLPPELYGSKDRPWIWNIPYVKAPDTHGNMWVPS
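Tdp1 1 nM final; 15 min RT w/ cpd; substrate 15 nM, 5 min; beads 10 ug/ml, 10 min; AlphaScreen read. Neg ctrl: no enzyme.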
HepG2 viability: qHTS for Inhibitors of TGF-b: Cytotox Counterscreen; HepG2 CAGA-GFP viability, ATP luminescence, 18 h; Potency, µM (highest dose often 46.1 µM), for the others: at the top dose activity change, negative = cytotoxicity, hits mostly cytotoxic; 410,000 tested, 0.76% active; also: potency is read from the fitted curve at half-maximal effect
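HepG2 CAGA-GFP cells (1000/well, DMEM with 1% FBS) received compound, then TGF-beta at 500 pg/mL final, and were incubated 18 hours at 37 degrees C. Viability was read by CellTiter-Glo luminescence. Media-only wells were set as complete cell-killing and DMSO as no toxicity.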
IL-1B inflam inh: qHTS for Inhibitors of Inflammasome Signaling: IL-1-beta AlphaLISA Primary Screen; AID 743279, 2014; 360,000 tested, 4.7% active; activity change, % at 57.5 µM; THP-1 LPS/ATP IL-1B secretion, AlphaLISA, 16 h; hits give low values; in the data active = activity change below about -50%; inconclusive = mostly about -30% to -49%; also: % is scaled to controls: 0 for no effect and ±100 for the full control effect
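Secreted IL-1B measured by AlphaLISA bead assay after 16 h compound exposure of THP-1 cells; compounds (final up to 57.5 uM) added 1 h before LPS (250 ng/mL) and ATP (1.25 mM) stimulation; lower signal means less secretion.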
TGFb inhibitor: qHTS for Inhibitors of TGF-b; HepG2 CAGA-GFP TGF-b/SMAD3 reporter, GFP fluorescence, 18 h; TGF-beta stimulated, 500 pg/mL final; Potency, µM (highest dose often 46.1 µM), for the others: at the top dose activity, negative = inhibition, actives largely listed as inhibitors; 410,000 tested, 1.2% active; also: potency is read from the fitted curve at half-maximal effect; % is scaled to controls: 0 for no effect and ±100 for the full control effect; nearly all actives have a fitted effect of over 65% in size
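First, reporter cells (HEPG2 CAGA-GFP) rested 2 h at 37 degrees C. Next, compounds were pinned in and TGF-beta added to 500 pg/mL final. After 18 h, GFP was imaged per cell and summed per well.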
The depositor's hits bear a star; ! = not active in a repeat; [ ] = dose if it differs, or a comment. Rows were chosen to be rich in hits. Some 18% of all compounds tested hit in one or more screens of this group. Unless noted, calls follow the shape of the dose curve; as a rule, active = well fitted curve in the direction sought with a large enough effect; inconclusive = small, poorly fitted or top-dose-only effect, or another doubt; inactive = no such curve, though single readings can be large; an effect the other way counts as inactive or inconclusive.

Screening CC(C)=C1C2CCC1C(C(=O)Nc1sc(C)c(-c3ccc(C(C)C)cc3)c1C(N)=O)C2C(=O)O (configuration not stated) returned TDP1 cell CPT 16µM*, TDP1 cell noCPT 16µM*, TDP1 inh 8%, HepG2 viability -52%, IL-1B inflam inh -28 and TGFb inhibitor inconclusive.
`Cc1[nH]c2ccccc2c1N=Nc1c(C)n(C)n(-c2ccccc2)c1=O` gave TDP1 cell CPT 21µM*, TDP1 cell noCPT inconclusive, TDP1 inh 6%, HepG2 viability -26%, IL-1B inflam inh -6 and TGFb inhibitor 0%.
`O=S(=O)(c1ccc2c(c1)OCCO2)N1CCN(S(=O)(=O)c2ccc3nc(Cl)c(Cl)nc3c2)CC1` gave TDP1 inh -14%.
COC(=O)C(C)(C)c1cccnc1C#N was read as TDP1 cell CPT 5%, TDP1 cell noCPT 5%, HepG2 viability 2%, IL-1B inflam inh 129 and TGFb inhibitor 8%.
`CC(C)CCNC(=O)CN(C(=O)CCC(=O)Nc1nccs1)c1ccc2c(c1)OCCO2` gave TDP1 cell CPT inconclusive, TDP1 cell noCPT -27%, TDP1 inh -1%, HepG2 viability 9%, IL-1B inflam inh -15 and TGFb inhibitor 7%.
Screening COc1ccc(-c2cc(-c3ccccc3)c(C#N)c(=S)[nH]2)cc1 returned TDP1 cell CPT 2%, TDP1 cell noCPT -13%, TDP1 inh 7%, HepG2 viability 8%, IL-1B inflam inh 12 and TGFb inhibitor 4%.
For CS(=O)(=O)N(Cc1ccc(Cl)cc1)c1ccc(C(=O)N2CCN(c3ccccc3)CC2)cc1 the results were TDP1 cell CPT inconclusive, TDP1 cell noCPT inconclusive, TDP1 inh 7%, HepG2 viability -3%, IL-1B inflam inh -51* and TGFb inhibitor inconclusive.
Screening Cc1ccc(NC(=O)CSC2=C(C#N)C(c3ccco3)C3=C(CCCC3=O)N2)cc1 (configuration not stated) returned TDP1 cell CPT -24%, TDP1 cell noCPT inconclusive, TDP1 inh 11%, HepG2 viability -22%, IL-1B inflam inh -52* and TGFb inhibitor -16%.
Screening CC(CC(=O)c1ccccc1)=NCCCN=C(C)CC(=O)c1ccccc1 returned TDP1 cell CPT -9%, TDP1 cell noCPT inconclusive, HepG2 viability -15%, IL-1B inflam inh -12 and TGFb inhibitor 0%.
Screening CC(=O)[C@@H]1[C@H]2[C@H](C(=O)[C@H]3OC[C@@H]2O3)[C@H]2C=Cc3ccccc3N21 returned TDP1 cell CPT inconclusive and TDP1 cell noCPT 21µM*.
Cc1ccc(C(=O)N2c3ccccc3OCC2C)cc1 (configuration not stated) was read as TDP1 cell CPT -9%, TDP1 cell noCPT -13%, HepG2 viability 1%, IL-1B inflam inh 0 and TGFb inhibitor 2%.
Screening CC(=O)Nc1cc(NC(C)=O)cc(-c2nc3ccccc3[nH]2)c1 returned TDP1 cell CPT 8.2µM*!, TDP1 cell noCPT 5.8µM*!, TDP1 inh 6%, HepG2 viability 13µM*!, IL-1B inflam inh 13 and TGFb inhibitor 7.1µM*!.
`CCN(CC)S(=O)(=O)c1ccc2oc(C(=O)N3CCOCC3)c(C)c2c1` gave TDP1 cell CPT -11%, TDP1 cell noCPT inconclusive, TDP1 inh 9%, HepG2 viability 5%, IL-1B inflam inh 0 and TGFb inhibitor -7%.
`C=CCNc1nc2c(c(=O)n(C)c(=O)n2C)n1Cc1ccc(F)cc1` gave TDP1 cell CPT 2.3µM*, TDP1 cell noCPT 6.5µM*, TDP1 inh 0%, HepG2 viability 2%, IL-1B inflam inh 53 and TGFb inhibitor -43%.
For Cc1nc([N+](=O)[O-])c(Br)n1Cc1ccccc1 the results were TDP1 cell CPT 5.2µM*, TDP1 cell noCPT 6.5µM*, HepG2 viability -53%, IL-1B inflam inh -10 and TGFb inhibitor inconclusive.
Screening CN(C)C(=O)CCc1ccc2c3c([nH]c2c1)[C@]1(CCc2ccccc2)[C@@H](C(=O)N2CCCCC2)C[C@H](CC(=O)NC(C)(C)C)C(=O)N1CC3 returned TDP1 cell CPT inconclusive, TDP1 cell noCPT inconclusive, TDP1 inh 2%[56.1 µM], HepG2 viability -28%, IL-1B inflam inh -22 and TGFb inhibitor inconclusive.
Screening CCOC(=O)/C(O)=C/c1ncc(C(F)(F)F)cc1Cl returned TDP1 cell CPT 23µM*, TDP1 cell noCPT inconclusive, TDP1 inh 0%, HepG2 viability 3%, IL-1B inflam inh 16 and TGFb inhibitor 18%.
`Cc1cccc(Oc2ccc3c(c2)Oc2ccccc2NC3=O)c1` gave TDP1 cell CPT 16µM*, TDP1 cell noCPT inconclusive, HepG2 viability -49% and TGFb inhibitor inconclusive.
`CCCC(=O)Nc1nc2ccc(OC)cc2s1` gave TDP1 cell CPT 15µM*, TDP1 cell noCPT inconclusive, TDP1 inh 7%, HepG2 viability -6%, IL-1B inflam inh 11 and TGFb inhibitor -2%.
Screening CC1S/C(=C(\C#N)C(=O)NCc2ccco2)N(Cc2ccco2)C1=O (configuration not stated) returned TDP1 cell CPT 8.2µM*, TDP1 cell noCPT inconclusive, TDP1 inh 2%, HepG2 viability 8%, IL-1B inflam inh 26 and TGFb inhibitor 22%.
`COc1ccccc1C1CN(Cc2cccc(O)c2)Cc2ccccc2O1` (configuration not stated) gave TDP1 cell CPT -3%[9.04 µM] and TDP1 cell noCPT 16µM*.
For CCOC(=O)c1c(S(=O)(=O)N2CCCC(C(=O)NCc3ccccc3Cl)C2)c(C)n(C)c1C (configuration not stated) the results were TDP1 cell CPT -28%, TDP1 cell noCPT -22%, TDP1 inh 0%, HepG2 viability -31% and TGFb inhibitor 13%.
O=[N+]([O-])c1ccc2c(c1)C(=NO)c1cc(F)ccc1-2 was read as TDP1 cell CPT 16µM*, TDP1 cell noCPT 12µM*, HepG2 viability -10%, IL-1B inflam inh inconclusive and TGFb inhibitor 0%.

Screening results as filed in PubChem.
